This note sets out measurements from PubChem BioAssay AID1345083 (National Center for Advancing Translational Sciences (NCATS), 2018).

The structures appear in SMILES notation. Out of some 94,000 compounds screened, about 6,200 (6.6%) were called active. Another 31% or so got no clear call; they are omitted. Calls follow the shape of the dose curve; as a rule, active = well fitted inhibition curve with a large enough effect; inconclusive = small, poorly fitted or top-dose-only effect; inactive = flat fitted curve, though single readings scatter. The list comes from a sample in which actives are over-represented; it also holds similar structures and randomly drawn compounds. Where a call stands in place of a potency, no number is given.
Potency is read from the fitted curve at half-maximal effect.

A short description of the assay: Cytotoxic Profiling in HEK 293 Cell Line of Diverse Libraries Using Quantitative High-Throughput Screening. Also: nearly all actives have a fitted effect of over 60% in size. Conditions: HEK 293 viability, ATP luminescence (CellTiter-Glo), 48-72 h; series mostly up to 115 µM. The gist of the method:
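HEK 293 cells seeded at 250 cells/well were exposed to compound for 48 or 72 hr at 37 degree Celsius. Viability taken as ATP content by CellTiter-Glo luminescence.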
`N#Cc1ccc(CN2CCCC3(COc4ccccc4[S+](=O)([O-])N3)C2)cc1` (configuration not stated): the Potency result is “inactive”. Turning to `COCCN1C(=O)c2ccccc2C(C(=O)NC2CC2)C12CCCCC2` (configuration not stated), the Potency result is “inactive”. For the compound `COc1ccccc1Nc1cnc2ccc(-c3ccc(OC)c(OC)c3)nn12`, the Potency is 11.2 µM (active). The result for `COc1cccc(CC(=O)NCCc2noc(-c3cccnc3)n2)c1` reads “inactive”. Consider `Cn1ncc2c(C(=O)NCc3ccc(F)cc3)cc(-c3cccc(C(F)(F)F)c3)nc21`, for which the Potency result is “inactive”. To `CCCn1cc(C(=O)N2C[C@H](c3ccccc3)[C@@H](N)C2)c(C)n1` belongs “inactive”; to `O=C(O)CC1(CC(=O)N2CCN3C(=O)c4cc(-c5ccsc5)ccc4NC(=O)[C@H]3C2)CCCC1`, “inactive”. `O=C(Nc1cccc(F)c1)N1CCCC(CN2CCOCC2)CC1` (configuration not stated): the Potency entry is “inactive”.

On to `CCOc1ccccc1C(=O)N1CCC(N2CC3CC(C2)[C@H]2CCCC(=O)N2C3)CC1` (some centres not stated), for which the Potency result was “inactive”. With `COc1ccc(-n2nc(C3CCN(Cc4ccccn4)CC3)[nH]c2=O)cc1`, the Potency is 12.6 µM (active). As to `Cn1nc(C(=O)N2CCC(N3C(=O)C(O)C34CCCCC4)CC2)c2ccccc21` (configuration not stated), the Potency entry was “inactive”.

For the compound `CS(=O)(=O)N1CCC(C2CCN(C(=O)Cc3cccs3)C2)CC1` (configuration not stated), the Potency entry was “inactive”. Consider `O=C(c1ccc(F)cc1)N1CCC2(CC1)CCN(Cc1cccs1)c1ccccc1O2`, for which the Potency is 44.7 µM (active). To `O=C(c1ccccc1Cl)N1CCCN(c2cc(-c3ccc(F)cc3)[nH]n2)CC1` belongs 44.7 µM (active); to `O=C(O)C[C@@H]1CCN(S(=O)(=O)c2ccccc2)C[C@@H]1CC1=NCCc2cc(F)ccc21`, “inactive”. `CCN1c2cc(C(=O)Nc3ccc(SC)cc3)ccc2C(=O)N2CCCCCC21` (configuration not stated): the Potency is 22.4 µM (active). As to `CN(C)c1ccc(C(=O)N2CCN3C(=O)N(Cc4ccccc4)C(=O)[C@H]3C2)cc1`, the Potency result is “inactive”. To `COc1ccccc1C(=O)N1CCC(n2cnnc2C2CC2)CC1` belongs “inactive”. Take `O=C(c1ccc(Cn2cccn2)o1)N1CCn2nc(C(O)CO)cc2C1` (configuration not stated): the Potency entry was “inactive”. As for `CNC(=O)c1cc(C2CC2)nc2onc(C3CCCN(C(=O)C4CC4)C3)c12` (configuration not stated), the Potency result was “inactive”. The result for `O=C(NCc1ccc2c(c1)OCO2)C1CCCN(Cc2cccc(-c3cccs3)c2)C1` (configuration not stated) reads 28.2 µM (active); that for `C=CCNC(=O)C[C@@H]1CCN(C(=O)c2cccnc2)C[C@@H]1CC`, “inactive”. To `Cn1cc(CN2CCOC[C@H]2c2ncc(-c3cccc(F)c3)[nH]2)c2ccccc21` belongs 35.5 µM (active). The result for `CCCC(=O)N(C)CC1CCOCC1` reads “inactive”; that for `CN(CCCNC1CCC2(CCNCC2)CC1)c1ccccc1`, 79.4 µM (active); that for `O=C1CC(c2ccccc2)N(C(=O)C2CC2)CCCN(C(=O)Cc2cccc(F)c2)CCN1` (configuration not stated), “inactive”. Consider `Cc1ccc(CN2C(=O)[C@@H]3C[C@@H](O)CN3C3(CN(Cc4ccccn4)C3)C2=O)o1`, for which the Potency entry is “inactive”. As for `COC(=O)C1=C(C)N=C2SC=C(CC(=O)NCc3ccco3)N2C1c1cccc(F)c1` (configuration not stated), the Potency result was “inactive”. The result for `Cc1cccc(C(=O)N2CCC(CC(=O)NCc3ccccc3)C2)c1` (configuration not stated) reads “inactive”; that for `O=C(O)CCC(=O)N1CCOC2(CCN(C(=O)c3ccccc3)CC2)C1`, “inactive”. As for `COc1cc(=O)n2c(c1C(=O)Nc1ccc(Cl)c(F)c1)CCCC2`, the Potency entry was “inactive”. `Cc1ccc(NC(=O)N2CC[C@H]3C(=O)NCCCCCN(Cc4cccnc4)[C@@H]3C2)cc1C`: the Potency result is “inactive”. On to `CCc1nc2c(c(-c3ccc(OC)cc3)n1)CCN(CC1CCCCC1)CC2`, for which the Potency result was “inactive”. On to `CCCN1C(=O)NC(Cc2nc(-c3cccnn3)no2)C1=O` (configuration not stated), for which the Potency result was “inactive”. For `CC(C)N1Cc2cc(C(=O)Nc3cccc4c3CCCC4)sc2C1`, the Potency is 28.2 µM (active).

As to `NCC(=O)N1CCCC2(Cc3ccccc3CN2C(=O)c2cccc(Cl)c2)C1` (configuration not stated), the Potency was 70.8 µM (active). To `COCc1cc(C[C@@H]2CC[C@H](O)[C@@H](CN(C)C)O2)no1` belongs “inactive”. Take `CN(Cc1ccccc1)Cc1ccc(F)cc1`: the Potency entry is “inactive”. For `COC(=O)CCNC(=O)C1c2ccccc2C(=O)N(CC(C)C)C12CCCC2` (configuration not stated), the Potency result was “inactive”. Consider `Cc1cccc(NC(=O)Cn2nc3n(c2=O)CCCC3)c1`, for which the Potency result is “inactive”.

With `Cc1ccc(N2Cc3c(NC4CCCCC4)ncnc3N(C)CC2=O)cc1`, the Potency result is “inactive”. `COCCn1c(C)cc(C(=O)N2CCCC(c3[nH]ccc3C(N)=O)C2)c1C` (configuration not stated): the Potency result is “inactive”. The result for `O=C(C1CCN(Cc2ccccc2-c2ccccc2F)CC1)N1CCC(c2ccccc2)CC1` reads 25.1 µM (active); that for `CC(=O)N1CCC(NC[C@H]2O[C@H](Cc3cc(-c4cccc(O)c4)on3)CC[C@@H]2O)CC1`, “inactive”; that for `C[C@H]1[C@@H]2[C@@H](O)C([C@H](C)C(=O)NCCN3CCOCC3)CC[C@@]2(C)CC[C@@H]1NC(=O)c1ccccc1` (some centres not stated), “inactive”. As for `CN(C)c1cccc(Nc2cc3c(cn2)NCCN(Cc2ccccc2)C3)c1`, the Potency is 63.1 µM (active). `COc1cc(SC)ccc1C(=O)N[C@@H]1C=C(C(=O)N[C@H](Cc2ccccc2)C(N)=O)C[C@@H](O)[C@@H]1O`: the Potency result was “inactive”. As to `CC(C)NC(=O)NC1CCN(c2ccc3nnc(-c4ccccc4)n3n2)C1` (configuration not stated), the Potency entry is “inactive”. For the compound `CNC(=O)[C@@H]1CN(C(=O)Cn2c(=O)oc3ccccc32)C[C@H]1c1nc(C)no1`, the Potency result was “inactive”. As to `CCc1nc(-c2c3n(c(=O)n(CC(=O)Nc4cccc(Cl)c4C)c2=O)CCCC3)no1`, the Potency result is “inactive”. Consider `O=C(NCc1cccnc1)C1CCCN(c2ccnc3ccnn23)C1` (configuration not stated), for which the Potency result was “inactive”. On to `O=[S+]([O-])(c1cccs1)N1CCN(c2nccc(Nc3ccccc3F)n2)CC1`, for which the Potency was 35.5 µM (active).

For the compound `COC(=O)C[C@H]1CN(C(=O)OC(C)(C)C)CCN1`, the Potency entry was “inactive”.

On to `COc1ccc(C(=O)NCc2nnc3ccc(-c4ccccc4)nn23)c(OC)n1`, for which the Potency entry was “inactive”. The result for `CCCNC(=O)N1CCCC1c1nc(C2CCOCC2)no1` (configuration not stated) reads “inactive”. As to `O=C(c1ccc(F)cc1F)N1CCN(c2cc(-c3ccc(Cl)cc3)[nH]n2)CC1`, the Potency is 39.8 µM (active). Take `Cc1cccc(C(=O)N2C[C@@H](F)C[C@H]2C(=O)N2CCCCC2)c1`: the Potency result was “inactive”. For `NC(=O)c1cccnc1OC1CCNCC1`, the Potency result is “inactive”.

Take `O=C(N[C@H]1CCN2C(=O)c3ccccc3NC(=O)[C@H]12)c1cccs1`: the Potency entry was “inactive”.

On to `C[S+](=O)([O-])NC1CC2(CCN(Cc3ccc(O)cc3)CC2)c2ccccc21` (configuration not stated), for which the Potency result was “inactive”.

With `O=C(NCC1CCN(c2cc(-c3ccc(Cl)cc3)[nH]n2)CC1)c1ccc(=O)[nH]c1`, the Potency entry was “inactive”.

With `Cc1ccc(C(=O)N2CCC(C(=O)N3CCC(N4CCOCC4=O)CC3)CC2)cc1`, the Potency entry was “inactive”.

Take `COc1ccc(C2(C(=O)NCc3cccc(C(F)(F)F)c3)CCOCC2)cc1`: the Potency entry is “inactive”.

On to `CC(C)(C)CC(=O)Nc1ccc2c(N3CCOCC3)ncnc2c1`, for which the Potency result is “inactive”. To `COCCc1noc(CC2CCOC3(CCN(C(=O)C4CCCC4)CC3)C2)n1` (configuration not stated) belongs “inactive”. With `FC(F)(F)c1ccc(CN2CCn3c(nnc3-c3ccccc3)C2)cc1`, the Potency was 89.1 µM (active).

As for `C#CCNC(=O)C1CCN(Cc2ccccc2-c2ccccc2F)CC1`, the Potency result is “inactive”.
